Measurements: the supplement of paper PMC11732987, “Enantioselective OTUD7B fragment discovery through chemoproteomics screening and high-throughput optimisation” (Communications Chemistry, 2025)

Columns and labels:
Test in all cases: log2 ratio of Biotin-Ahx-Ub-VS probe labelling (fragment/DMSO); higher = less target engagement (more negative = stronger competition), active = hit call of the paper (q ≤ 0.05, log2 ratio ≤ -1)
Conditions in all cases: compound concentration: 200 uM; treatment time: 3 h
USP19 = target: T1, USP19 (UniProt O94966)
T1 sequence (whole entry): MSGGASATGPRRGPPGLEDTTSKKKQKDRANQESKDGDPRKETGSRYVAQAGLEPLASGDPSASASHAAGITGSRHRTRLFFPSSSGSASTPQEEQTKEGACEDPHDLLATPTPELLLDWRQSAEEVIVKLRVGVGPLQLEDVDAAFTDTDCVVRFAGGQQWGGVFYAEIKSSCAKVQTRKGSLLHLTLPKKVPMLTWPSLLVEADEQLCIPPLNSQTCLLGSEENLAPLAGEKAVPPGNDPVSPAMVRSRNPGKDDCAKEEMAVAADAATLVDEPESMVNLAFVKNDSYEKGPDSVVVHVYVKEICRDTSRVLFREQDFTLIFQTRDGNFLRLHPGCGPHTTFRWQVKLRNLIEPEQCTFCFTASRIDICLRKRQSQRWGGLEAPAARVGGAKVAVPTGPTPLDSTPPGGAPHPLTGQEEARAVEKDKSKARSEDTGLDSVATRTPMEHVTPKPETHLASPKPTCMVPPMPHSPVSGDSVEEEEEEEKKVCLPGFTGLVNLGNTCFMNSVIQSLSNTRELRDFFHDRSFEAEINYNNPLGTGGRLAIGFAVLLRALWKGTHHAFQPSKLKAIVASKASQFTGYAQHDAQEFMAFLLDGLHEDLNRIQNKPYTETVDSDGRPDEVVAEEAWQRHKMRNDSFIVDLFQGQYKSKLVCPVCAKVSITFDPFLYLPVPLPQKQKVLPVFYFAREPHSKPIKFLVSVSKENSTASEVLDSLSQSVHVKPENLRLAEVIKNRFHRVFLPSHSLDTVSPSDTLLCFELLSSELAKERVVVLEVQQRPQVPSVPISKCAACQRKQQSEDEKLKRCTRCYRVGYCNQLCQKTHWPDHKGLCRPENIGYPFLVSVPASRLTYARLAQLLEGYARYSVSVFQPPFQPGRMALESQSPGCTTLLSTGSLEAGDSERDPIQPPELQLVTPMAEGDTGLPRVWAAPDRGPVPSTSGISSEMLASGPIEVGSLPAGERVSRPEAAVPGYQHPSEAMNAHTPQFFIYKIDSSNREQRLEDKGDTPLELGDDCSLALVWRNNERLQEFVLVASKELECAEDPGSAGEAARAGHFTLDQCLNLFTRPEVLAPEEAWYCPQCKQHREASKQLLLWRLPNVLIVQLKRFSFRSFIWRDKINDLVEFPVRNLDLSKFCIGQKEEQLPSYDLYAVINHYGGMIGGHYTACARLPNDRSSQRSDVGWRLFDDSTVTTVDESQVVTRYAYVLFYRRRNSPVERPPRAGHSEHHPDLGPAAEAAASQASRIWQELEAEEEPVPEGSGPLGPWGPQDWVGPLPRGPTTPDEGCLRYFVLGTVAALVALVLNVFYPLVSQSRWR
In short: (§1)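 Using Biotin-Ahx-Ub-VS at 0.5 µM final for 1 h, DUBs were labelled in HEK293T lysate (495 µg per sample) that had first been treated in triplicate with fragment at 200 µM or vehicle for 3 h. NeutrAvidin enrichment, LysC and trypsin digestion and diaPASEF LC-MS/MS followed. Spectronaut label-free quantities were global-median-normalised. Values are average log2 fragment/vehicle ratios by unpaired t-test, using proteins with ≥2 unique peptides.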

USP22 = target: T2, USP22 (UniProt Q9UPT9)
T2 sequence (whole entry): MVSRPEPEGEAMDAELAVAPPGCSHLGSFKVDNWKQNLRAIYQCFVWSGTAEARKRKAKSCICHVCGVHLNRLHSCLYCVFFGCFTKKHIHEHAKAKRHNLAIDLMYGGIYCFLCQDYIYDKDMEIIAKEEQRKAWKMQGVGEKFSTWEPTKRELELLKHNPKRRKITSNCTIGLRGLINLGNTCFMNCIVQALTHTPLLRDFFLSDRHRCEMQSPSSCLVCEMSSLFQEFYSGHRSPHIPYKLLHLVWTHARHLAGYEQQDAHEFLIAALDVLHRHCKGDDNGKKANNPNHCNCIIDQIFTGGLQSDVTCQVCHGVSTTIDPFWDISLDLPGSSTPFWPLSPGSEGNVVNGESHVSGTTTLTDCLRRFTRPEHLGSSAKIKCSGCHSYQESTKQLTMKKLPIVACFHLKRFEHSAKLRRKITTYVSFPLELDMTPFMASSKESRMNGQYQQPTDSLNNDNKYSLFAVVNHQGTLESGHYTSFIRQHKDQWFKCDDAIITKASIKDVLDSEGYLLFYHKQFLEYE
In short: as §1

USP24 = USP24 (UniProt Q9UPU5)
In short: as §1

USP25 = target: T3, USP25 (UniProt Q9UHP3)
T3 sequence (whole entry): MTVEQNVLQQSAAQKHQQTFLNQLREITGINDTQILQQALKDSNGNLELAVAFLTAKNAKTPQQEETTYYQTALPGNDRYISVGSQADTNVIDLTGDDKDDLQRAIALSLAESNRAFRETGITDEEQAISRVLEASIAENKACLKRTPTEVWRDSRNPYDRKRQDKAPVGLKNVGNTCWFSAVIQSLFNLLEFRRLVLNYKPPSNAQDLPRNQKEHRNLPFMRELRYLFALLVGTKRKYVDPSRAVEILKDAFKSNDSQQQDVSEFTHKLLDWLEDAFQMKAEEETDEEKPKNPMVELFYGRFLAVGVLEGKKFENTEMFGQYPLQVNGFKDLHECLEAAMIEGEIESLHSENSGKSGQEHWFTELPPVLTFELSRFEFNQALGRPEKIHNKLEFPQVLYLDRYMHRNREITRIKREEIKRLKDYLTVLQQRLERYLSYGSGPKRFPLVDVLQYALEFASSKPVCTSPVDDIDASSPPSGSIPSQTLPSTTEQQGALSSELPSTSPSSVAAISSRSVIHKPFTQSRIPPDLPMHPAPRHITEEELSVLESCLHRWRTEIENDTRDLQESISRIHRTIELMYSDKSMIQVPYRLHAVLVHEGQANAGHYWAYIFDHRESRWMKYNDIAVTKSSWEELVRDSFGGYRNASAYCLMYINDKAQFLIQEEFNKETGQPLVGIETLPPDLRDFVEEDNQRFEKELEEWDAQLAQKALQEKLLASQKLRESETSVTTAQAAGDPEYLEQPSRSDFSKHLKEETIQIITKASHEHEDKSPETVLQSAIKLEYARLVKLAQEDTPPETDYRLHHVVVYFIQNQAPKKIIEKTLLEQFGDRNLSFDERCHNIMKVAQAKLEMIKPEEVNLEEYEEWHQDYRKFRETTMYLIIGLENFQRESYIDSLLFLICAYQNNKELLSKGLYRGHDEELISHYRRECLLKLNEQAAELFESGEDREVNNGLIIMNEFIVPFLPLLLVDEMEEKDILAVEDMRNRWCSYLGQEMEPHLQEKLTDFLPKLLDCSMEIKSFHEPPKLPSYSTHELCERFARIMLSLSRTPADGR
In short: as §1

USP28 = target: T4, USP28 (UniProt Q96RU2)
T4 sequence (whole entry): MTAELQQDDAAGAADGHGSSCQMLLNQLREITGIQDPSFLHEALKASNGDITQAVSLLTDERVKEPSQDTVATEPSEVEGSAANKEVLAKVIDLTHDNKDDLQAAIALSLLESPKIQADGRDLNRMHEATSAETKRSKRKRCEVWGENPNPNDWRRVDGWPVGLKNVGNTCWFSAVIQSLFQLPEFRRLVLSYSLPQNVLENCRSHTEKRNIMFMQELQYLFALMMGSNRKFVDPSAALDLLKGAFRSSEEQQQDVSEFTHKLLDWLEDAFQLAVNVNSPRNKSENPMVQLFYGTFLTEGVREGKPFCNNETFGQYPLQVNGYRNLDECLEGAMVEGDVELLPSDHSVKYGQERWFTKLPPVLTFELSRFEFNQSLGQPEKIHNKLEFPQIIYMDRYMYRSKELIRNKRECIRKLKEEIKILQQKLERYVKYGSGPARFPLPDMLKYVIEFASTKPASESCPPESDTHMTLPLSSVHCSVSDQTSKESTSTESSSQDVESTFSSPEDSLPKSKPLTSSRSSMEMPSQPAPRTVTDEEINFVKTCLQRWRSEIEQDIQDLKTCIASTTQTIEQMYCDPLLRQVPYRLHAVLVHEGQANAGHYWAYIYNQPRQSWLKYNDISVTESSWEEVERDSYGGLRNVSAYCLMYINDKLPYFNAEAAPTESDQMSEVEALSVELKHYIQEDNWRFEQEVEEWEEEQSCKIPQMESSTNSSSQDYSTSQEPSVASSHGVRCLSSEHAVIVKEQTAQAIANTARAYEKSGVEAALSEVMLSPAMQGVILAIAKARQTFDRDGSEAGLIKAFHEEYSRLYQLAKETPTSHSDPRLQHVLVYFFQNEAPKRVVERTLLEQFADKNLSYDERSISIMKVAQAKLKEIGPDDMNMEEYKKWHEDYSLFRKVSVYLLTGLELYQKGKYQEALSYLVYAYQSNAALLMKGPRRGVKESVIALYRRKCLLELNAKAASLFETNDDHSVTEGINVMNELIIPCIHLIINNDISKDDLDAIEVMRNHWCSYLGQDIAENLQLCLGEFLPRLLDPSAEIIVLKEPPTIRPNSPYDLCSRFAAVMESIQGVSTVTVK
In short: as §1

Measured: log2 ratio of Biotin-Ahx-Ub-VS probe labelling

USP24, sequence (Q9UPU5 whole entry): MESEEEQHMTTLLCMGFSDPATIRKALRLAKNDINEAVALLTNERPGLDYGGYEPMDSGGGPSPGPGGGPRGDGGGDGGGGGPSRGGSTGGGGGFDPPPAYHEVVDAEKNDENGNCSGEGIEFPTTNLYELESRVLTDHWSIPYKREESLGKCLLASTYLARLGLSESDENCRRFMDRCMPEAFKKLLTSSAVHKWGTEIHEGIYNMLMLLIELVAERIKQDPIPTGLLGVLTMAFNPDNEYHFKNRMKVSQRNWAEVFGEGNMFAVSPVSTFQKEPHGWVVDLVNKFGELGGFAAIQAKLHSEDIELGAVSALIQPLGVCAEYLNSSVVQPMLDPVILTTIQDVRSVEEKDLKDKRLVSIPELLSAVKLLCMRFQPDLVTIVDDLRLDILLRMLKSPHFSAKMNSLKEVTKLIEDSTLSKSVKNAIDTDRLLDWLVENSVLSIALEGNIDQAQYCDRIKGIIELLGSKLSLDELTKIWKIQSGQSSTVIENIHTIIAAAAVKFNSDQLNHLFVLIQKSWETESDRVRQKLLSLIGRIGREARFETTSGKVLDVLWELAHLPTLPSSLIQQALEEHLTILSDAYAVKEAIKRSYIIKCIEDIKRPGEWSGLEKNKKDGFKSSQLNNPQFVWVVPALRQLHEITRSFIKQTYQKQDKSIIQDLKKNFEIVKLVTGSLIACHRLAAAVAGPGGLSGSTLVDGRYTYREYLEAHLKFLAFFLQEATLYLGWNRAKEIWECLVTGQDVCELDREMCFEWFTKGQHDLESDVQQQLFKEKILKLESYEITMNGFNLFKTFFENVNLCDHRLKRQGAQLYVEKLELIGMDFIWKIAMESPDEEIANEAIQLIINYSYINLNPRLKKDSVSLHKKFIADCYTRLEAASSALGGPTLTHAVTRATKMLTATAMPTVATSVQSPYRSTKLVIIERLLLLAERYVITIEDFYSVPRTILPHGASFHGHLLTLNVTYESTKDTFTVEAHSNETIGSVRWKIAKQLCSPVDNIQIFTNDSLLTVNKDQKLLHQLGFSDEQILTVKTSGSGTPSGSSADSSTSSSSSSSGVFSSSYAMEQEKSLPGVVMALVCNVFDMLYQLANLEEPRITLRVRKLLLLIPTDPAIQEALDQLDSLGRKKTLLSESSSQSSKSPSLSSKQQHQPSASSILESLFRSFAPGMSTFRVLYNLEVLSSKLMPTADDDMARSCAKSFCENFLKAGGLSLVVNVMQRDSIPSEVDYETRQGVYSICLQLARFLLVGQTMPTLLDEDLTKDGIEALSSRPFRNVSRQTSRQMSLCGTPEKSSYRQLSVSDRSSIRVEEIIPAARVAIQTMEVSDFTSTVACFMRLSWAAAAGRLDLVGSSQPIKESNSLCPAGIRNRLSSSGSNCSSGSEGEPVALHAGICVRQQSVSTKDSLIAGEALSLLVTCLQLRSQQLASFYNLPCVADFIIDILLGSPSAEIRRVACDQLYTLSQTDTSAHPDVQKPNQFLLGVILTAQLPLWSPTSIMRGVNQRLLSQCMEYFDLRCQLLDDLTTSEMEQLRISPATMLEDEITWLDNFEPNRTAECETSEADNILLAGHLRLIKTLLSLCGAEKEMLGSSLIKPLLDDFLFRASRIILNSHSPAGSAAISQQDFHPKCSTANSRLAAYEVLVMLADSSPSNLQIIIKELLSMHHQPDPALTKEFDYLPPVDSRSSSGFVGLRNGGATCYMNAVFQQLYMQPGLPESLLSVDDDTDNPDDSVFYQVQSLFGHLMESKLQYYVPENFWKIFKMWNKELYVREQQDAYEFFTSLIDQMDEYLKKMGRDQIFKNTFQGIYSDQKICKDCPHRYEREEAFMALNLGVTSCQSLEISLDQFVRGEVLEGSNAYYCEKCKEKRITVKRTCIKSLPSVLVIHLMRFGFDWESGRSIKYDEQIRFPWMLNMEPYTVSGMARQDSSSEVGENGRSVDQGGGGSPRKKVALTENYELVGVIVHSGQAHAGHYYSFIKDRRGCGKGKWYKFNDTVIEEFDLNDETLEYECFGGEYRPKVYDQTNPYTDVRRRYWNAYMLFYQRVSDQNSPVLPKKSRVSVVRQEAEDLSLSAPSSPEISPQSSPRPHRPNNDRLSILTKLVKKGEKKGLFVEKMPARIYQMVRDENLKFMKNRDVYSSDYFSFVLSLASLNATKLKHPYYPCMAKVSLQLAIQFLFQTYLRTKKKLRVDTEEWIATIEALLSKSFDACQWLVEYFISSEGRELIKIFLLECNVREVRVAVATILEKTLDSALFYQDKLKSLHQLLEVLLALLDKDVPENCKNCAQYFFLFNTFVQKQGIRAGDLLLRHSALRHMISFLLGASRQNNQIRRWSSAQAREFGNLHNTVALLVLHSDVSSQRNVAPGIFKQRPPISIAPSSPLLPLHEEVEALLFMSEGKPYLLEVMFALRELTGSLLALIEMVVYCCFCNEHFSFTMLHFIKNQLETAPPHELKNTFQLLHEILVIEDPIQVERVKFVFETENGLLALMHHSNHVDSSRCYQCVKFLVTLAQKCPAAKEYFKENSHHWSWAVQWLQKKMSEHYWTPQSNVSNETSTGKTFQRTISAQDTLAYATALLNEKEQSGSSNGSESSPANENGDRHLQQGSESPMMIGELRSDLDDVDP

COc1ccc(C2CCCN2C(=O)CCl)c(OC)c1 (stereo not given)
inactive: USP19 -0.593 | USP22 -0.361 | USP24 -0.807 | USP25 -0.175 | USP28 -0.41
